# Laboratory results reported in ChEMBL document CHEMBL3433997, “St. Jude Leishmania screening dataset” (2016).
# Molecular target: Solute carrier family 2, facilitated glucose transporter member 1 (Homo sapiens) (UniProt P11166)
# Assay: ST_JUDE_LEISH: Cytotoxicity at 2uM final concentration against transgenic Leishmania Mexicana promastigotes LmGLUT1 that are glucose transport deficient and complemented with the human glucose transporter GLUT1. Activity is measured by DNA content using SYBR green in vitro
# Assay type: functional
# Chain of Solute carrier family 2, facilitated glucose transporter member 1 (Homo sapiens) (P11166 whole entry): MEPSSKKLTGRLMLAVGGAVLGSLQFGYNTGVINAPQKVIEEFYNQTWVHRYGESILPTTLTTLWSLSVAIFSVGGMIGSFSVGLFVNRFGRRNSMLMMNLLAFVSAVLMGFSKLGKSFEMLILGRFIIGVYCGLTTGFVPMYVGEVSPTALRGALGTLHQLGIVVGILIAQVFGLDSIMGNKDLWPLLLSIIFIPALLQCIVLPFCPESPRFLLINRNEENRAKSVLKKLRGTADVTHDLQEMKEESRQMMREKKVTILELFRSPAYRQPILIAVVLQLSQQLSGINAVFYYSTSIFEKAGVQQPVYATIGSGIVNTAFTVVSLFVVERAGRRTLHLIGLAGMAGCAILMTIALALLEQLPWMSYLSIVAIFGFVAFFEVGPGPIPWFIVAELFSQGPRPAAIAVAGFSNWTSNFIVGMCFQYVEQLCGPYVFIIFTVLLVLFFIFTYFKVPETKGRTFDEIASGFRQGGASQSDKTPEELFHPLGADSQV
row,Structure (SMILES),inhibition [%]
1,Cc1ccc(-n2ncc(C(=O)Nc3cc(Cl)cc(Cl)c3)c2C2CCNCC2)cc1C,3.26
2,O=C(Nc1cccc(CN2CCN(Cc3ccc(O)cc3)CC2)c1)c1ccc(Cl)c(Cl)c1,3.5
3,O=C(Nc1ccc(Br)c(Cl)c1)c1cc([N+](=O)[O-])cc2cn[nH]c12,-0.11
4,OCCN1CCN(Cc2cccc(-c3ccc(-c4nc5cc(C(F)(F)F)ccc5[nH]4)cc3)c2)CC1,5.08
5,Cc1cccc2nc(-c3ccc(-c4ccc(CNCCN5CCNCC5)cc4)s3)[nH]c12,2.77
6,c1ccc(-n2ncc(CNCc3ccc(-c4ccc(-c5nc6ccccc6[nH]5)s4)cc3)n2)cc1,2.35
7,CN(C)CCc1coc2ccc(C(=O)Nc3ccc(-c4ccc(O)cc4)cc3)cc12,4.69
8,CN1CCC=C(C(=O)NCC(C)(C)c2nc(-c3ccc(Cl)c(O)c3)c(-c3ccncc3)[nH]2)C1,6.76
9,COc1cc([N+](=O)[O-])ccc1NC(=O)Nc1ccc(OC(F)(F)F)cc1,1.06
10,CC(C)Oc1cc2c(cc1NS(=O)(=O)c1ccc(-c3ccc(Cl)cc3)cc1)CCN(C)CC2,2.55
11,O=C(NCCCCN1CCC(c2ccc3ccccc3c2)CC1)c1ccc(NC(=O)c2ccc(Cl)cc2)cc1,2.27
12,CC(=O)N[C@H](C(=O)Nc1cccc(-c2ccc(-c3nc4cccc(C)c4[nH]3)s2)c1)C(C)C,3.65
13,CCc1c[nH]c2c(N3CCCCC3=O)cc(C(=O)N[C@@H](Cc3ccccc3)[C@H](O)CNCc3cccc(OC)c3)cc12,-0.8
14,Nc1c(Cl)cc(C(O)CNCCCCCOCCc2ccc3occc3c2)cc1Cl (stereo not given),3.53
15,COc1ccc2nccc([C@@H](O)CN3CCC(NCCOc4ccccc4C#N)CC3)c2c1,4.87
16,Cc1cccc2nc(-c3ccc(-c4cccc(CNCCc5ccncc5)c4)s3)[nH]c12,3.13
17,Cc1c(C)n(C2CCCC2)c2ncnc(OC3CCN(CC(=O)NC4CC4)CC3)c12,9.5
18,CCOC(=O)c1nc(-c2ccccc2)[nH]c1NC(=S)NC1CCCCC1,-0.61
19,CCNc1cc(C(=O)N[C@@H](Cc2ccccc2)[C@H](O)CNC2(CC(C)C)CC2)cc(N2CCCCS2(=O)=O)c1,-1.54
20,COc1cc2nc(N(C)Cc3cccc(I)c3)nc(N)c2cc1OC,4.75

row,Structure (SMILES),inhibition [%]
1,COc1ccccc1Cn1ccnc1SCC(=O)Nc1cccc(C(F)(F)F)c1,0.58
2,O=C(NC1CCN(CCC[C@]2(c3ccc(Cl)c(Cl)c3)CCCN(C(=O)c3ccccc3)C2)CC1)c1ccc(F)cc1,3.29
3,COc1ccc2ncc(Cl)c([C@@H](O)CN3CCC(NCc4cc5c(cn4)OCCO5)CC3)c2c1,9.54
4,Cc1noc(-c2ccc3c(c2)CCN(CCC2CCC(NC(=O)/C=C/c4cccc(Cl)c4)CC2)CC3)n1 (stereo not given),1.02
5,Cc1cc(N)cc2nc(-c3ccc(N)cc3)[nH]c12,3.09
6,COc1ccc(-c2cncc(-c3ccc(OC)c(OC)c3)n2)cc1OC,2.76
7,O=C(Nc1ccc(-c2ccc(-c3nc4cc(C(F)(F)F)ccc4[nH]3)s2)cc1)c1ccoc1,0.13
8,Cn1cc(Br)c(-c2cccc(Nc3ccnc4cc(-c5nccs5)ccc34)c2)n1,3.67
9,N=C(NCCCCC1CCCCC1)c1cccc(C(=N)NCCCCC2CCCCC2)n1,0.33
10,NC(=O)c1ccc(C(=O)Nc2cccc(-c3cccc(-c4nc5cc(C(F)(F)F)ccc5[nH]4)c3)c2)cc1,3.29
11,c1ccc(Oc2ccc(Nc3ccnc4cc(-c5csc(CNCCN6CCOCC6)n5)ccc34)cc2)cc1,-1.32
12,COc1cccc(C=NNc2cc(C)nc3c(OC)cccc23)c1,3.12
13,COc1ccc2nccc([C@@H](O)CN3CCC(NC(=O)C(c4ccsc4)N4CCN(c5ccccc5OC)CC4)CC3)c2c1 (stereo not given in full),1.93
14,COc1ccc(Cc2c(Cl)nc3nc(N)nc(N)c3c2C)cc1,7.37
15,Oc1ccc2[nH]c(-c3cccc(F)c3)nc2c1CN1CCC(O)(c2ccccc2)CC1,3.21
16,CC(C)CC1c2[nH]c3ccccc3c(=O)c2CN1C(=O)OC(C)(C)C (stereo not given),2.72
17,c1ccc2[nH]c(CN(Cc3nc4ccccc4[nH]3)Cc3nc4ccccc4[nH]3)nc2c1,-2.76
18,COc1ccccc1C1CCN(CCCCNC(=O)c2ccc(NC(=O)c3ccc(Cl)cc3)cc2)CC1,1.27
19,CCCc1nc2c(N3CC(NC(=O)/C=C/c4ccccc4)C3)cccc2n1C1CC1,9
20,CCCCCN1CCC(NS(=O)(=O)c2cccc(C(=O)Nc3ccc(Cl)cc3)c2)CC1,-0.5

# Molecular target: Hexose transporter 1 (Plasmodium falciparum) (UniProt O97467)
# Assay: ST_JUDE_LEISH: Cytotoxicity at 2uM final concentration against transgenic Leishmania Mexicana promastigotes LmPfHT that are glucose transport deficient and complemented with the Plasmodium falciparum hexose transporter. Activity is measured by DNA content using SYBR green in vitro
# Assay type: functional
row,Structure (SMILES),inhibition [%]
1,Cc1ccc(-n2ncc(C(=O)Nc3cc(Cl)cc(Cl)c3)c2C2CCNCC2)cc1C,1.43
2,O=C(Nc1cccc(CN2CCN(Cc3ccc(O)cc3)CC2)c1)c1ccc(Cl)c(Cl)c1,5.27
3,O=C(Nc1ccc(Br)c(Cl)c1)c1cc([N+](=O)[O-])cc2cn[nH]c12,-0.77
4,OCCN1CCN(Cc2cccc(-c3ccc(-c4nc5cc(C(F)(F)F)ccc5[nH]4)cc3)c2)CC1,3.3
5,Cc1cccc2nc(-c3ccc(-c4ccc(CNCCN5CCNCC5)cc4)s3)[nH]c12,3.12
6,c1ccc(-n2ncc(CNCc3ccc(-c4ccc(-c5nc6ccccc6[nH]5)s4)cc3)n2)cc1,2.45
7,CN(C)CCc1coc2ccc(C(=O)Nc3ccc(-c4ccc(O)cc4)cc3)cc12,4.41
8,CN1CCC=C(C(=O)NCC(C)(C)c2nc(-c3ccc(Cl)c(O)c3)c(-c3ccncc3)[nH]2)C1,9.88
9,COc1cc([N+](=O)[O-])ccc1NC(=O)Nc1ccc(OC(F)(F)F)cc1,2.37
10,CC(C)Oc1cc2c(cc1NS(=O)(=O)c1ccc(-c3ccc(Cl)cc3)cc1)CCN(C)CC2,7.31
11,O=C(NCCCCN1CCC(c2ccc3ccccc3c2)CC1)c1ccc(NC(=O)c2ccc(Cl)cc2)cc1,4.42
12,CC(=O)N[C@H](C(=O)Nc1cccc(-c2ccc(-c3nc4cccc(C)c4[nH]3)s2)c1)C(C)C,2.85
13,CCc1c[nH]c2c(N3CCCCC3=O)cc(C(=O)N[C@@H](Cc3ccccc3)[C@H](O)CNCc3cccc(OC)c3)cc12,-2.31
14,Nc1c(Cl)cc(C(O)CNCCCCCOCCc2ccc3occc3c2)cc1Cl (stereo not given),3.64
15,COc1ccc2nccc([C@@H](O)CN3CCC(NCCOc4ccccc4C#N)CC3)c2c1,2.43
16,Cc1cccc2nc(-c3ccc(-c4cccc(CNCCc5ccncc5)c4)s3)[nH]c12,1.49
17,Cc1c(C)n(C2CCCC2)c2ncnc(OC3CCN(CC(=O)NC4CC4)CC3)c12,6.34
18,CCOC(=O)c1nc(-c2ccccc2)[nH]c1NC(=S)NC1CCCCC1,-0.88
19,CCNc1cc(C(=O)N[C@@H](Cc2ccccc2)[C@H](O)CNC2(CC(C)C)CC2)cc(N2CCCCS2(=O)=O)c1,4.02
20,COc1cc2nc(N(C)Cc3cccc(I)c3)nc(N)c2cc1OC,7.24

row,Structure (SMILES),inhibition [%]
1,COc1ccccc1Cn1ccnc1SCC(=O)Nc1cccc(C(F)(F)F)c1,0.38
2,O=C(NC1CCN(CCC[C@]2(c3ccc(Cl)c(Cl)c3)CCCN(C(=O)c3ccccc3)C2)CC1)c1ccc(F)cc1,2.13
3,COc1ccc2ncc(Cl)c([C@@H](O)CN3CCC(NCc4cc5c(cn4)OCCO5)CC3)c2c1,10.5
4,Cc1noc(-c2ccc3c(c2)CCN(CCC2CCC(NC(=O)/C=C/c4cccc(Cl)c4)CC2)CC3)n1 (stereo not given),0
5,Cc1cc(N)cc2nc(-c3ccc(N)cc3)[nH]c12,2.43
6,COc1ccc(-c2cncc(-c3ccc(OC)c(OC)c3)n2)cc1OC,2.56
7,O=C(Nc1ccc(-c2ccc(-c3nc4cc(C(F)(F)F)ccc4[nH]3)s2)cc1)c1ccoc1,-0.79
8,Cn1cc(Br)c(-c2cccc(Nc3ccnc4cc(-c5nccs5)ccc34)c2)n1,2.34
9,N=C(NCCCCC1CCCCC1)c1cccc(C(=N)NCCCCC2CCCCC2)n1,0.98
10,NC(=O)c1ccc(C(=O)Nc2cccc(-c3cccc(-c4nc5cc(C(F)(F)F)ccc5[nH]4)c3)c2)cc1,5.6
11,c1ccc(Oc2ccc(Nc3ccnc4cc(-c5csc(CNCCN6CCOCC6)n5)ccc34)cc2)cc1,1.23
12,COc1cccc(C=NNc2cc(C)nc3c(OC)cccc23)c1,1.32
13,COc1ccc2nccc([C@@H](O)CN3CCC(NC(=O)C(c4ccsc4)N4CCN(c5ccccc5OC)CC4)CC3)c2c1 (stereo not given in full),1.41
14,COc1ccc(Cc2c(Cl)nc3nc(N)nc(N)c3c2C)cc1,7.06
15,Oc1ccc2[nH]c(-c3cccc(F)c3)nc2c1CN1CCC(O)(c2ccccc2)CC1,4.5
16,CC(C)CC1c2[nH]c3ccccc3c(=O)c2CN1C(=O)OC(C)(C)C (stereo not given),2.68
17,c1ccc2[nH]c(CN(Cc3nc4ccccc4[nH]3)Cc3nc4ccccc4[nH]3)nc2c1,1.73
18,COc1ccccc1C1CCN(CCCCNC(=O)c2ccc(NC(=O)c3ccc(Cl)cc3)cc2)CC1,3.41
19,CCCc1nc2c(N3CC(NC(=O)/C=C/c4ccccc4)C3)cccc2n1C1CC1,7.28
20,CCCCCN1CCC(NS(=O)(=O)c2cccc(C(=O)Nc3ccc(Cl)cc3)c2)CC1,1.63
